Experimental data taken from PubChem BioAssay AID651658 (Broad Institute, 2012).
Where “and” joins values, the source holds several entries; their conditions need not be identical. Equal values may be shown once. Out of some 340,000 compounds screened, about 5,100 (1.5%) were called active. The sample as a whole holds a higher share of actives than the screen did. Unmarked numbers belong to inactive results.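 How the source made its calls: active means mean Tm shift, scaled 0 neutral to 100 positive control, at about 1.3% or above, every replicate too (limit read from the data); inconclusive means no clear call, values can overlap the other calls; inactive means the rest.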

target: Fibroblast growth factor 22 (Homo sapiens) (UniProt Q9HCT0); assay: binders of human FGF22 protein, primary screen, FGF22 synaptogenesis inhibitor project, biophysical, thermal shift, single point (AID 651658); settings: recombinant FGF22 thermal shift, SYPRO orange fluorescence; at 9.99 µM; hits give high values; percent of sucrose octasulfate shift, DMSO zero
Sequence (Q9HCT0 whole entry, looked up): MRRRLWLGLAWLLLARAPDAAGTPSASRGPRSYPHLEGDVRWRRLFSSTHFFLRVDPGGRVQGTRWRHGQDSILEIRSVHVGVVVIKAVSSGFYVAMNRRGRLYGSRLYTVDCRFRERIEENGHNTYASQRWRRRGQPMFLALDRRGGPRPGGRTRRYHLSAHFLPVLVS

Compound | activity (Tm shift, normalised)
CCCNC(=O)C[C@@H]1CC[C@@H]2[C@H](COc3ccc(NC(=O)c4cc(F)cc(F)c4)cc3C(=O)N2C)O1 | 0.224%
N#Cc1cccc(Nc2c3c(nc4ccccc24)CCCC3)c1 | 0.042%
O=C1C=CCCN1C(=O)/C=C/c1ccc(F)cc1 | 1.39% (active)
CC(C)=CCc1ccc(O)c(=O)cc1C(C)C | 43.3% (active)
Cn1cc(CCC(=O)NC2CC2)c2ccccc21 | -0.251%
COCCNC(=O)C[C@H]1C=C[C@@H](NS(=O)(=O)c2ccc(C)cc2)[C@@H](CO)O1 | -0.463%
COc1ccc2c3c(n(C)c2c1)[C@H](CO)N(C(=O)NC(C)C)CC31CN(CC2CCCCC2)C1 | -0.103%
COc1ccc(C2NC(=O)N(C)C(C)=C2[N+](=O)[O-])cc1 (stereo not given) | 0.013%
COc1ccc(/C=N/NC(=O)c2ccccc2)cc1OS(=O)(=O)c1ccccc1 | 43% (active)
COc1cccc(CNC(=O)C[C@H]2CC[C@@H](NC(=O)C3CCC3)[C@@H](CO)O2)c1 | -0.144%
COC(=O)[C@@H]1[C@@H](CO)[C@@H]2Cn3c(ccc(-c4ccc(OC)cc4)c3=O)[C@@H]2N1S(C)(=O)=O | -0.206%
CC(=O)N1[C@@H](CO)[C@@H](c2ccccc2)[C@@H]1CN(C)C(=O)CN1CCOCC1 | 0.044%
O=C(CCC1CCCCC1)Nc1cc(C(F)(F)F)ccc1N1CCOCC1 | -0.247%
C[C@@H]1CN([C@H](C)CO)C(=O)c2cc(N(C)C)ccc2O[C@@H]1CN(C)S(C)(=O)=O | -0.284%
COCC(=O)Nc1ccc2c(c1)OC[C@H](C)N(Cc1ccccc1)C[C@H](C)[C@@H](OC)CN(C)C2=O | -0.276%
Cc1ccccc1NC(=S)NNC(=O)c1cccc(Br)c1 | 43.6% (active)
CN1C(=O)c2cc(NC(=O)c3ccc(F)cc3)ccc2OC[C@H]2O[C@H](CC(=O)N3CCOCC3)CC[C@@H]21 | -0.26%
COC(=O)c1cc(OCC(=O)NC2CCCc3ccccc32)cc(C(=O)OC)c1 (stereo not given) | 0.172%
COc1cc(NC(=O)c2ccc3c(c2)OCO3)ccc1NC(=O)c1cccs1 | 1.67% (active)
O=C(N[C@H]1CC[C@H](CC(=O)N2CCCCC2)O[C@@H]1CO)c1cccc(F)c1 | -0.194% and -0.138%
O=C(C[C@@H]1C=C[C@H](NC(=O)CN2CCOCC2)[C@@H](CO)O1)NC1CCC1 | 0.045%
Cc1ccc(S(=O)(=O)Nc2ccc3c(c2)C(=O)N(C)[C@@H]2CC[C@@H](CC(=O)O)O[C@H]2CO3)cc1 | -0.106%
COc1cccc(S(=O)(=O)N2[C@@H]3CNC[C@H]2C3c2ccc(-c3cccc(C(=O)N(C)C)c3)cc2)c1 (stereo not given in full) | 0.014%
C[C@H](CO)N1C[C@H](C)[C@@H](CN(C)Cc2ccc(C(=O)O)cc2)Oc2ccc(NC(=O)Cn3cnnn3)cc2CC1=O | -0.125%
CO[C@H]1CN(C)C(=O)c2cc(NC(=O)C3CCC3)ccc2OC[C@H](C)N(CC2CCCCC2)C[C@@H]1C | 0.141%
CCc1ccccc1NC(=O)CN(C)C(=O)c1cc(C2CC2)nn1-c1ccccc1 | 0.146%
COc1ccc(S(=O)(=O)N2CC[C@@H]3[C@H](CO)Nc4ccc(C#Cc5cccc(OC)c5)cc4[C@@H]32)cc1 | 0.013%

Compound | activity (Tm shift, normalised)
CN(C)C(=O)c1ccc(-c2ccc([C@@H]3[C@H](C#N)N(C(=O)C4CC4)[C@H]3CO)cc2)cc1 | 0.09%
CCc1nc2ccccc2c(C(=O)NCc2ccc(OC)cc2)c1C | 43.4% (active)
C[C@H](CO)N1C[C@H](C)[C@H](CN(C)S(=O)(=O)c2ccccc2C#N)OCc2cn(nn2)CCCC1=O | -0.183%
O=C(C[C@H]1C[C@@H]2c3cc(NC(=O)Nc4ccc(C(F)(F)F)cc4)ccc3O[C@@H]2[C@@H](CO)O1)NCC1CC1 | 5.86% (active)
CC(C)NC(=O)Nc1ccc2c(c1)C(=O)N([C@@H](C)CO)C[C@@H](C)[C@H](CN(C)C)OCCCC[C@H](C)O2 | -0.748%
CC(C)NC(=O)N[C@H]1CC[C@H](CC(=O)N2CCCCC2)O[C@@H]1CO | 0.022%
OC[C@@H]1[C@H](c2ccc(Br)cc2)[C@@H]2CN(Cc3ccccn3)CCCCN12 | 0.488%
CCNC(=O)C[C@@H]1CC[C@@H](NC(=O)NC2CCCCC2)[C@H](CO)O1 | -0.281%
COc1ccc(NC(=O)N(C)C[C@@H]2Oc3ccc(NS(=O)(=O)c4ccc(Cl)cc4)cc3C(=O)N([C@H](C)CO)C[C@@H]2C)cc1 | 0.119%
O=S(=O)(c1ccccc1)c1nc(-c2ccccc2)oc1NCCCN1CCOCC1 | 0.296%
Cc1ccc(S(=O)(=O)Nc2ccc3c(c2)C(=O)N([C@H](C)CO)C[C@@H](C)[C@H](CN(C)S(=O)(=O)c2ccc(C)cc2)OCCCC[C@@H](C)O3)cc1 | 31.1% (active)
COc1ccc(-n2nc(C(=O)Nc3cc(OC)c(OC)c(OC)c3)c3ccccc3c2=O)c(OC)c1 | 0.293%
O=C(CNC(=O)c1ccco1)NNC(=O)c1ccc(Br)cc1 | -0.466%
Cc1ccc(NC(=O)Cn2cnc3c(OCc4ccccc4)ncnc32)cc1C | 0.021%
C[C@H]1CN([C@@H](C)CO)C(=O)c2cc(-c3cccc(F)c3)cnc2O[C@@H]1CN(C)Cc1cncnc1 | 0.062%
COc1cccc(S(=O)(=O)N2C[C@@H](O)COC[C@@H]3O[C@H](CC(=O)Nc4ccccc4)CC[C@H]32)c1 | -0.453%
Cc1ccc(S(=O)(=O)N2CCCCC2)cc1C(=O)N(C)CC(=O)Nc1cccc(F)c1 | -0.088%
CO[C@@H]1CN(C)C(=O)c2cc(NC(=O)CC(F)(F)F)ccc2OC[C@H](C)N(S(=O)(=O)c2cn(C)cn2)C[C@H]1C | -0.268%
Cc1ccc(NC(=O)O/N=C/c2cccc([N+](=O)[O-])c2)cc1 | 1.7% (active)
C/C(=N\Nc1nc(N2CCOCC2)nc(N2CCOCC2)n1)c1ccc([N+](=O)[O-])cc1 | 0.46%
COc1ccc(NC(=O)N(C)C[C@H]2Oc3cc(-c4ccncc4)ccc3S(=O)(=O)N([C@@H](C)CO)C[C@H]2C)cc1 | -0.124%
COc1ccc(Cc2nc3ccc(C(=O)N4CCC(N(C)C)C4)cc3o2)cc1 (stereo not given) | -0.031%
Cc1cc(Cl)ccc1OCCCC(=O)NCc1ccccn1 | 43.6% (active)
COc1ccccc1C1SCCN1C(=O)c1ccc([N+](=O)[O-])cc1 (stereo not given) | 43.3% (active)
CC(C)NC(=O)Nc1ccc2c(c1)C(=O)N([C@H](C)CO)C[C@H](C)[C@@H](CN(C)Cc1ccc3c(c1)OCO3)OCCCC[C@H](C)O2 | -0.249%
COc1ccc(CN2CCNC(=O)C2CC(=O)N(C)Cc2ccccn2)cc1OC (stereo not given) | 0.398%
C/C=C/c1ccc([C@@H]2[C@@H](CO)N(C(=O)c3ccccc3)C23CN(C(C)=O)C3)cc1 | -0.191%

Compound | activity (Tm shift, normalised)
CC(C)CC#Cc1cnc2c(c1)C(=O)N([C@@H](C)CO)C[C@H](C)[C@@H](CN(C)C(=O)c1cccc(F)c1)O2 | -0.381%
COc1ccc(CNC(=O)CCN2C(=O)c3ccccc3C2=O)cc1 | -0.249%
C[C@H]1CN([C@@H](C)CO)C(=O)Cc2cc(NS(=O)(=O)c3cn(C)cn3)ccc2O[C@@H]1CN(C)C(=O)Nc1ccc2c(c1)OCO2 | -0.296%
CC1CN(C(=O)c2cccc(NS(=O)(=O)c3ccc(Br)cc3)c2)CC(C)O1 (stereo not given) | 0.103%
COCC(=O)N1CC(=O)N2[C@H](CO)[C@@H](c3ccc(-c4ccccc4F)cc3)[C@H]2C1 | -0.341%
CCCNS(=O)(=O)c1ccc(CCC(=O)N2CCCC2)cc1 | 43% (active)
N#C[C@@H]1[C@@H](c2ccccc2)[C@H](CO)N1C(=O)c1cc(Cl)cc(Cl)c1 | -0.051%
COc1ccc2c3c(n(C)c2c1)[C@@H](CO)NCC31CCN(CC2CCCC2)CC1 | -0.076%
CC(C)=CCc1c(O)c(CC=C(C)C)c2occ(-c3ccc(O)cc3)c(=O)c2c1O | 0.178%
C[C@@H]1CN([C@@H](C)CO)C(=O)c2cc(N(C)C)ccc2O[C@@H](C)CCCCO[C@H]1CN(C)C(=O)CCCN(C)C | -1.35%
C[C@@H]1CN([C@@H](C)CO)C(=O)c2cccc(NC(=O)Nc3ccc(C(F)(F)F)cc3)c2O[C@@H]1CN(C)S(=O)(=O)c1ccc(F)cc1 | -0.433%
COc1ccccc1-c1cnc2c(c1)C(=O)N([C@@H](C)CO)C[C@@H](C)[C@@H](CN(C)C(=O)c1cccnc1)O2 | -0.285%
O=C(C[C@H]1CC[C@@H]2[C@H](COC[C@@H](O)CN2Cc2cccc(-c3ccncc3)c2)O1)N1CCOCC1 | 0.256%
C[C@H](O)C#Cc1ccc2c(c1)O[C@H](CN(C)Cc1ccccn1)[C@H](C)CN([C@H](C)CO)S2(=O)=O | -0.169%
Cc1noc(C)c1NC(=O)N(C)C[C@H]1OCCCC[C@H](C)Oc2ccc(NC(=O)Cc3ccccc3)cc2C(=O)N([C@H](C)CO)C[C@@H]1C | 1.07%
CCCC(=O)Nc1ccc2c(c1)OC[C@H](C)N(Cc1ccc(F)cc1)C[C@H](C)[C@H](OC)CN(C)C2=O | -0.11%
COc1cccc(S(=O)(=O)N[C@@H]2CC[C@@H](CCNC(=O)Cc3ccncc3)O[C@H]2CO)c1 | 0.19%
O=C(C[C@H]1CC[C@H](NC(=O)C2CCC2)[C@@H](CO)O1)NCCCN1CCOCC1 | 0.216%
CCCN1C[C@@H](C)[C@@H](OC)CN(C)C(=O)c2ccc(NC(=O)Nc3cccc(F)c3)cc2OC[C@@H]1C | -0.405%
Cc1ccc(C(C[N+](=O)[O-])c2c(C)cc3ccccn23)cc1 (stereo not given) | 43.8% (active)
CCSc1nc2sc3c(c2c(=O)[nH]1)CC(C)(C)OC3 | -0.053%
CCN(CC(=O)NC(=O)NCc1ccccc1)Cc1nc2ccccc2c(=O)[nH]1 | 43% (active)
CC(C(=O)O)n1cnc2sc3c(c2c1=O)CCCC3 (stereo not given) | 43.5% (active)
O=C(N[C@H]1CC[C@@H](CCNS(=O)(=O)c2cccc(Cl)c2)O[C@@H]1CO)c1ccccc1 | -0.047%
Cc1c(CCO)sc[n+]1CC(=O)OC12CC3CC(CC(C3)C1)C2 | 1.45% (active)
C[C@@H]1CN([C@H](C)CO)C(=O)c2c(c3ccccc3n2C)-c2ccccc2CO[C@H]1CN(C)Cc1ccc(F)cc1 | 0.453%
